Bioassay records as filed in PubChem BioAssay.
Rows were chosen to be rich in hits. Some 3.5% of all compounds tested hit in one or more screens of this group.
TEAD-YAP inh: TEAD-YAP interaction inhibition. hit rate 1.4% among 640,000. inhibition, % at 9.12 µM. AID 1259422. HEK-TIYL cells, TEAD-Gal4/YAP UAS-luciferase luminescence; in the data active = inhibition above about 32%
GPR151 activ: activates the human receptor GPR151; PathHunter beta-arrestin GPR151 cells, luminescence; activation, % at 11.2 µM; AID 1508602; hit rate 1% among 650,000; in the data active = activation above about 4.9%
MITF inh: inhibitors of human MITF. O75030. inhibition, % at 2.6 µM. hit rate 0.91% among 650,000. AID 1259374. AlphaScreen MITF homodimerization, bead proximity signal; in the data active = inhibition above about 50%
Target sequence (O75030 whole entry, looked up): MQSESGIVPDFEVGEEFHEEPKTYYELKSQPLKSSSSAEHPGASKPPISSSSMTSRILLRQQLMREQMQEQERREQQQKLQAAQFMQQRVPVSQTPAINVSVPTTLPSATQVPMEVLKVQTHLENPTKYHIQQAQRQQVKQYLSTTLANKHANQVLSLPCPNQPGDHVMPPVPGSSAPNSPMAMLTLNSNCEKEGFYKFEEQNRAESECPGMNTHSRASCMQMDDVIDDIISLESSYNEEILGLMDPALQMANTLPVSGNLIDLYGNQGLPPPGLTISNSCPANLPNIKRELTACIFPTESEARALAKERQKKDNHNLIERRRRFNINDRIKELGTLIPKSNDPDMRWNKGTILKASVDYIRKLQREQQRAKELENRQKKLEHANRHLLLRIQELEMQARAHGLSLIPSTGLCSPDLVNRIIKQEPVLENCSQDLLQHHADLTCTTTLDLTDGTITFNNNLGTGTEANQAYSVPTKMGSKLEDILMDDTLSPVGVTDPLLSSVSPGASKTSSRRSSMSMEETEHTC
FBW7 activator: activators of human E3 ligase FBW7 | AID 1259310 | normalized activity (activation), % at 26.1 µM | AlphaScreen FBW7–phospho-cyclin E peptide binding, activator screen | hit rate 0.13% among 650,000 | Q969H0; in the data active = normalized activity above about 1.9%;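 also: purified mutant Fbw7 with reduced substrate affinity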
MITF confirm: human MITF inhibition, confirmation; shares compounds with MITF inh; AlphaScreen MITF homodimerization, biotin/His-MITF beads; inhibition, % at 2.6 µM; hit rate 16% among 4,700; AID 1259372;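 active = inhibition above a cutoff derived from the DMSO control wells, cut at about 28% in these data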;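 also: inhibitors lower the bead chemiluminescence by keeping MITF from dimerizing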
AlphaScreen intf2: optically interferes with AlphaScreen signal; shares compounds with MITF inh; hit rate 7.6% among 4,700; LysRS AlphaScreen counterscreen, signal interference, triplicate; inhibition, % at 2.6 µM; AID 1259376;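 active = inhibition above a cutoff derived from the DMSO control wells, cut at about 30% in these data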
A number is an active result.

Results for COc1cc(CN2CCN(Cc3ccccc3[N+](=O)[O-])CC2)cc(OC)c1OC ?
TEAD-YAP inh: inactive; GPR151 activ: inactive; MITF inh: 62; FBW7 activator: inactive; MITF confirm: inactive; AlphaScreen intf2: inactive

Results for Cn1c2ccccc2c(=O)c2c(=O)n(Cc3ccccc3)c(-c3ccco3)nc21 ?
TEAD-YAP inh: inactive; GPR151 activ: inactive; MITF inh: inactive; FBW7 activator: inactive

What do the screens show for `CN1CCN(Cc2ccc(-c3ccccc3)cc2)CC1`?
TEAD-YAP inh: inactive; GPR151 activ: inactive; MITF inh: 61; FBW7 activator: inactive; MITF confirm: inactive; AlphaScreen intf2: inactive

Results for O=S(=O)(c1ccc2ccccc2c1)N1CCN(Cc2ccc(F)cc2)CC1 ?
TEAD-YAP inh: inactive; GPR151 activ: inactive; MITF inh: 53.8; FBW7 activator: inactive; MITF confirm: inactive; AlphaScreen intf2: inactive

What do the screens show for `Cc1cc(C)n(C(=O)/C=C/c2ccc(Br)cc2)n1`?
TEAD-YAP inh: inactive; GPR151 activ: inactive; MITF inh: 55; FBW7 activator: inactive; MITF confirm: inactive; AlphaScreen intf2: inactive

How did O=C(/C(=C/c1cc([N+](=O)[O-])ccc1O)n1cncn1)c1ccc(Cl)cc1Cl do in these assays?
TEAD-YAP inh: inactive; GPR151 activ: inactive; MITF inh: inactive; FBW7 activator: inactive

How did S=C(Nc1ccc(Cl)cc1)N(Cc1ccccc1)Cc1cccs1 do in these assays?
TEAD-YAP inh: inactive; GPR151 activ: inactive; MITF inh: inactive; FBW7 activator: inactive

How did CCOC(=O)c1cc(CC)sc1NC(=O)c1cc([N+](=O)[O-])ccc1N1CCCCCC1 do in these assays?
TEAD-YAP inh: inactive; GPR151 activ: inactive; MITF inh: inactive; FBW7 activator: inactive

What do the screens show for `COc1ccc([N+](=O)[O-])cc1NC(=O)CCCOc1cc(=O)n(C)c2ccccc12`?
TEAD-YAP inh: inactive; GPR151 activ: inactive; MITF inh: inactive; FBW7 activator: inactive

How did CCOC(=O)N/N=C/c1c2ccccc2cc2ccccc12 do in these assays?
TEAD-YAP inh: inactive; GPR151 activ: inactive; MITF inh: inactive; FBW7 activator: inactive

What do the screens show for `CCOC(=O)c1c(C)n(C)c2c1cc(OC(=O)c1cccc3ccccc13)c1ccccc12`?
TEAD-YAP inh: inactive; GPR151 activ: inactive; MITF inh: inactive; FBW7 activator: inactive

Results for Cc1cc(-n2c(SCC(=O)NCc3ccco3)nc3n[nH]c(C)c3c2=N)ccc1Cl ?
TEAD-YAP inh: inactive; GPR151 activ: inactive; MITF inh: inactive; FBW7 activator: inactive

Results for COc1ccccc1COCC(O)CNCCCN1CCOCC1 (centres undefined) ?
TEAD-YAP inh: inactive; GPR151 activ: inactive; MITF inh: 62.4; FBW7 activator: inactive; MITF confirm: inactive; AlphaScreen intf2: inactive

What do the screens show for `CNC(=O)c1ccccc1Nc1nc(Nc2ccc(-n3cnc(N4CCOCC4)n3)cc2)ncc1Cl`?
TEAD-YAP inh: inactive; GPR151 activ: inactive; MITF inh: inactive; FBW7 activator: inactive

What do the screens show for `COc1ccc(/C=C2\N=C(c3cc([N+](=O)[O-])ccc3Cl)OC2=O)cc1OC(C)=O`?
TEAD-YAP inh: inactive; GPR151 activ: inactive; MITF inh: inactive; FBW7 activator: inactive

Results for Cc1ccnc(Nc2ccc(NCCNC(=O)c3ccc(F)cc3Cl)nn2)c1 ?
TEAD-YAP inh: inactive; GPR151 activ: inactive; MITF inh: 81; FBW7 activator: inactive; MITF confirm: 43; AlphaScreen intf2: 83

What do the screens show for `CC1CCCC(N2CCN(Cc3ccco3)CC2)C1` (centres undefined)?
TEAD-YAP inh: inactive; GPR151 activ: inactive; MITF inh: 73.7; FBW7 activator: inactive; MITF confirm: inactive; AlphaScreen intf2: inactive

Results for Fc1ccc(C2CCN(Cc3ccncc3)CC2)cc1 ?
TEAD-YAP inh: inactive; GPR151 activ: inactive; MITF inh: 60; FBW7 activator: inactive; MITF confirm: inactive; AlphaScreen intf2: inactive

What do the screens show for `Cc1nnc2c(Nc3ccc(C(=O)OC(C)C)cc3)nc3ccccc3n12`?
TEAD-YAP inh: inactive; GPR151 activ: inactive; MITF inh: inactive; FBW7 activator: inactive

Results for Fc1ccc(N2CCN(Cc3ccco3)CC2)cc1 ?
TEAD-YAP inh: inactive; GPR151 activ: inactive; MITF inh: 51.7; FBW7 activator: inactive; MITF confirm: inactive; AlphaScreen intf2: inactive

What do the screens show for `O=C(CNCCCN1CCOCC1)Nc1ccc(N2CCCCCC2)cc1`?
TEAD-YAP inh: inactive; GPR151 activ: inactive; MITF inh: 75; FBW7 activator: inactive; MITF confirm: inactive; AlphaScreen intf2: inactive

Results for COc1cc2[nH]c(=O)n(CCC(=O)NC(C)CCc3ccccc3)c(=O)c2cc1OC (centres undefined) ?
TEAD-YAP inh: inactive; GPR151 activ: inactive; MITF inh: inactive; FBW7 activator: inactive

How did COc1cc([C@@H]2c3cc4c(cc3[C@@H](O[C@@H]3O[C@@H]5CO[C@@H](C)O[C@H]5[C@H](O)[C@H]3O)[C@H]3COC(=O)[C@H]23)OCO4)cc(OC)c1O do in these assays?
TEAD-YAP inh: inactive; GPR151 activ: inactive; MITF inh: inactive; FBW7 activator: inactive

Results for CCS(=O)(=O)N1CCCC(CNC(=O)c2cc(OC)cc(OC)c2)C1 (centres undefined) ?
TEAD-YAP inh: inactive; GPR151 activ: inactive; MITF inh: inactive; FBW7 activator: inactive

How did CCOc1ccc(OCCCNC(C)(C)C)cc1 do in these assays?
TEAD-YAP inh: inactive; GPR151 activ: inactive; MITF inh: 69; FBW7 activator: inactive; MITF confirm: inactive; AlphaScreen intf2: inactive

How did CCN1CCN(CCOc2ccccc2[N+](=O)[O-])CC1 do in these assays?
TEAD-YAP inh: inactive; GPR151 activ: inactive; MITF inh: 74.8; FBW7 activator: inactive; MITF confirm: inactive; AlphaScreen intf2: inactive

What do the screens show for `O=[N+]([O-])c1ccccc1S(=O)(=O)N1CCN(Cc2ccccn2)CC1`?
TEAD-YAP inh: inactive; GPR151 activ: inactive; MITF inh: 58; FBW7 activator: inactive; MITF confirm: inactive; AlphaScreen intf2: inactive

How did Oc1ccc(Cn2ccnc2)c2cccnc12 do in these assays?
TEAD-YAP inh: inactive; GPR151 activ: inactive; MITF inh: 109; FBW7 activator: inactive; MITF confirm: 112; AlphaScreen intf2: 100

How did CCOc1cc(CN2CCN(Cc3ccc(Cl)cc3)CC2)ccc1OC do in these assays?
TEAD-YAP inh: inactive; GPR151 activ: inactive; MITF inh: 61; FBW7 activator: inactive; MITF confirm: inactive; AlphaScreen intf2: inactive

How did c1ccc(-c2nc(NC3CC3)cc(-c3ccncc3)n2)nc1 do in these assays?
TEAD-YAP inh: inactive; GPR151 activ: inactive; MITF inh: inactive; FBW7 activator: inactive

How did Cc1ccc(CCNC(=O)NCc2noc3ccccc23)cc1 do in these assays?
TEAD-YAP inh: inactive; GPR151 activ: inactive; MITF inh: inactive; FBW7 activator: inactive

What do the screens show for `Cc1cc(NC(=O)CCc2ccc(C)o2)no1`?
TEAD-YAP inh: inactive; GPR151 activ: inactive; MITF inh: inactive; FBW7 activator: inactive

What do the screens show for `C/C(CC(=O)Nc1ccccc1)=N\NC(=O)CC#N`?
TEAD-YAP inh: inactive; GPR151 activ: inactive; MITF inh: 57; FBW7 activator: inactive; MITF confirm: 61; AlphaScreen intf2: 35
